Data: PubChem BioAssay AID1851 (National Center for Advancing Translational Sciences (NCATS), 2009)
Values joined by “and” are separate entries in the source; they are usually repeats but may differ in a detail not shown here. Identical values can stand only once. The campaign covered roughly 16,000 compounds. About 5,100 (32%) were called active. Inconclusive results (about 25%) are left out. The list shows a part of the results. A number with no mark means an inactive call. Calls follow the shape of the dose curve; as a rule, active = well fitted curve in the direction sought with a large enough effect; inconclusive = small, poorly fitted or top-dose-only effect, or effect the other way; inactive = no such curve, though single readings can be large or run the other way.

These compounds were tested against Cytochrome P450 3A4 (Homo sapiens) (UniProt P08684) (assay: Cytochrome panel assay with activity outcomes). Conditions: recombinant CYP, pro-luciferin dealkylation, luminescence, p450-cyp3a4; series mostly up to 57.1 µM.
% is scaled to controls: 0 for no effect and ±100 for the full control effect.

Sequence of Cytochrome P450 3A4 (Homo sapiens) (P08684 whole entry, looked up): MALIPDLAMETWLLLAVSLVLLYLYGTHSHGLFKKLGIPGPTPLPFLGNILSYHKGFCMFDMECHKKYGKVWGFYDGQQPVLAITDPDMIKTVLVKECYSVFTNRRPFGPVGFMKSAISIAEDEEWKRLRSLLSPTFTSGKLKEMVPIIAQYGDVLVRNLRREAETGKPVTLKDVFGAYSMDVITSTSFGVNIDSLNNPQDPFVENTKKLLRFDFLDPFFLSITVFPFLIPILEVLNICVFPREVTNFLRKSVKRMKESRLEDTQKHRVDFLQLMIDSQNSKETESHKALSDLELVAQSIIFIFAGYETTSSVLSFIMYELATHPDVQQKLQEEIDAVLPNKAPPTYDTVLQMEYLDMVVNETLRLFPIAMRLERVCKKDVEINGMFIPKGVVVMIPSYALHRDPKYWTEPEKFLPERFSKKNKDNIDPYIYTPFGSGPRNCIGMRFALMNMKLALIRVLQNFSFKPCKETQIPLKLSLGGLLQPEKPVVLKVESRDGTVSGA

SMILES | AC50 | activity, negative = inhibition
Cc1c(C(=O)N2CCCCCC2)nnn1-c1nonc1N | 11.2 µM (active) | –
NS(=O)(=O)c1ccc(NCc2ccccc2OCc2ccccc2F)cc1 | 15.8 µM (active) | –
CC(=O)N1CCC2(CCN(Cc3ccccc3)CC2)CC1 | inactive | –
CC1CCN(C(=O)Nc2ccc3nsnc3c2)CC1 | inactive | –
O=C(O)[C@H]1CCCC[C@@H]1c1c2ccc(=O)c(O)c-2oc2c(O)c(O)ccc12 | – | -5.27% [at 11.4 µM]
CCCCCCCCCCCCCCCC(=O)C(F)(F)F | inactive | –
O=[N+]([O-])c1ccc(C2=Nn3c(nnc3-c3ccc(Cl)cc3)SC2)o1 | – | -12.1% [at 11.4 µM]
Cc1ccc(N(C(=O)C(F)(F)F)C(C(=O)NC2CCCCC2)c2cccs2)cc1C (centres undefined) | 6.31 µM (active) | –
CCn1c(SCC(=O)Nc2ccc3c(c2)OCCO3)nc2c(c1=O)SC(C)C2 (centres undefined) | 10 µM (active) | –
Cc1cc2nc([C@H](C)C(=O)c3ccc(Cl)cc3)c(=O)[nH]c2cc1C | – | -25.9% [at 11.4 µM]
COc1ccc(CCC(C)NC2C3CC4CC(C3)CC2C4)cc1 (centres undefined) | – | -2.79% [at 2.29 µM]
COc1ccc2[nH]cc(CCNc3cc(-c4cccnc4)ncn3)c2c1 | 3.98 µM (active) | –
Cn1ncc([N+](=O)[O-])c1C(=O)N1CCOCC1 | – | -9.46% [at 2.29 µM]
COc1ccc2c(c1)CCc1c(C(=O)N3CCCCCC3)noc1-2 | 14.1 µM (active) | –
C[C@@H]1C[C@H](OC(=O)[C@@H](O)c2ccccc2)CC(C)(C)N1C | inactive | –
C=CCNC(=O)/C(=C\c1ccc2c(c1)OCO2)NC(=O)c1ccc(Br)cc1 | 0.447 µM (active) | –
CCS(=O)(=O)N1CCCC(C(=O)NCCCOC(C)C)C1 (centres undefined) | inactive | –
O[C@@H](COc1cccc2ccccc12)CN1CCOCC1 | – | -6.73% [at 11.4 µM]
Nc1ccc(N2CCN(C(=O)c3ccco3)CC2)cc1 | inactive | –
CCOC(=O)C1=C(C)NC(C)=C(C(=O)OCC)C1c1sccc1C | 11.2 µM (active) | –
CCn1c2ccc(Cl)cc2c2nc3ccccc3nc21 | 15.8 µM (active) | –

SMILES | AC50 | activity, negative = inhibition
CCc1ccc(C2=Nn3c(nnc3-c3cccs3)SC2)cc1 | 25.1 µM (active) | –
COC(=O)c1[nH]c2cc(OC)ccc2c1NC(=O)CCN1CCSCC1 | – | 1.53% [at 2.29 µM]
C[C@@](N)(C(=O)O)c1ccc(P(=O)(O)O)cc1 | inactive | –
COc1nccc(-c2c(-c3ccc(F)cc3)ncn2C2CCC(O)CC2)n1 (centres undefined) | inactive | –
CC(=O)n1nc(-c2ccco2)nc1N | inactive | –
N[C@H](C(=O)O)c1ccc(C(=O)O)c(O)c1 | inactive | –
COc1ccc(Cl)cc1NC(=O)CN1C(=O)CSC1=O | 7.94 µM (active) | –
Cc1ccc(CNC(=O)C2CC(c3ccccc3[N+](=O)[O-])=NO2)cc1 (centres undefined) | – | -29.5% [at 2.29 µM]
O=C1c2ccccc2C(=O)N1CCCCN(C(=O)c1cccc([N+](=O)[O-])c1)c1ccc(Cl)cc1 | 11.2 µM (active) | –
CN(C)C(=O)c1ccc(-c2nc(NC3CCNCC3)c3ccccc3n2)cc1 | inactive | –
CC(=O)NCCn1c(SCC(=O)NCc2ccco2)nc2ccccc2c1=O | 15.8 µM (active) | –
CCOc1ccc(CC(C(N)=O)C(N)=O)cc1CN(C)C | – | -4.85% [at 2.29 µM]
NCCCCCc1nnc(SCc2ccccc2Cl)o1 | inactive | –
CCCCCC(=O)Nc1cccc(-c2nc3ncccc3o2)c1 | 15.8 µM (active) | –
CCCC(=O)Nc1c2c(nn1-c1ccc(C)cc1C)CSC2 | 7.08 µM (active) | –
NC(=O)c1cc[n+](CC2=C(C(=O)O)N3C(=O)[C@@H](NC(=O)[C@H](c4ccccc4)S(=O)(=O)[O-])[C@@H]3SC2)cc1 | inactive | –
S=C(NCc1ccccn1)Nc1cccc(Cl)c1 | 10 µM (active) | –
COc1ccc(S(=O)(=O)NCc2ccc(C(=O)N3CCN(c4ccccn4)CC3)cc2)cc1 | 15.8 µM (active) | –
Cc1cnc(CNc2ccnc(-c3cccnc3)n2)cn1 | 5.01 µM (active) | –
COCC(=O)N1CCC2(CC1)CN(Cc1ccc(C#N)cc1)C2 | inactive | –
O=C(c1csnn1)N1CCC2(CC1)CN(Cc1cc(C(F)(F)F)cc(C(F)(F)F)c1)C2 | inactive | –

SMILES | AC50 | activity, negative = inhibition
CCOC(=O)c1[nH]c2cc3c(cc2c1NC(=O)CN1CCc2ccccc2C1)OCO3 | 0.708 µM (active) | –
COc1ccc(N(CC(=O)O)N=O)cc1 | – | -6.51% [at 11.4 µM]
COc1ccc(CCNc2nc(-c3cccnc3)cs2)cc1OC | 3.16 µM (active) | –
CN(CCC(=O)O)S(=O)(=O)c1ccccc1 | – | -26.6% [at 11.4 µM]
O=C(OCCN1CCOCC1)C1(c2ccccc2)CCCCC1 | 3.16 µM (active) and 1.58 µM (active) | –
CN(Cc1ccco1)c1nc(-c2ccoc2)nc2ccccc12 | 25.1 µM (active) | –
O=C(C1CCCN(S(=O)(=O)c2cccc3nsnc23)C1)N1CC=C(c2ccccc2)CC1 (centres undefined) | 6.31 µM (active) | –
COc1cc(C)cc(OC)c1/C=C\C(=O)O | – | -4.32% [at 11.4 µM]
COc1ccccc1CN1CC[C@@]2(CCCN(C(=O)c3c(C)noc3C)C2)C1 | 1.58 µM (active) | –
C[C@H](N[C@@H](C)COc1ccccc1)[C@H](O)c1ccc(O)cc1 | inactive | –
CCN(CC)C(=O)c1ccc(O)c(OC)c1 | inactive | –
Cc1c(C)c2c(c(C)c1O)CC[C@@](C)(CCC[C@@H](C)CCC[C@@H](C)CCCC(C)C)O2 | inactive | –
O=S(=O)(c1ccc(Cl)cc1)c1cnc(-c2cccnc2)nc1-c1ccccc1 | 8.91 µM (active) | –
COc1ccc(CCNC(=O)c2nnn(CC(=O)Nc3ccccc3C)c2N)cc1OC | 12.6 µM (active) | –
COc1ccccc1C1=NOC(COC(=O)c2ccc3ccccc3n2)C1 (centres undefined) | 17.8 µM (active) | –
COc1ccc2c(c1)N(CC[C@H]1CCCCN1C)c1ccccc1S2 | – | -24.2% [at 11.4 µM]
C[C@H]1CN(S(=O)(=O)c2cccc3cnccc23)CCN1 | 10 µM (active) | –
O=C(CSC1=NCCS1)N1CCN(c2ccc(Cl)cc2)CC1 | 15.8 µM (active) | –
CCOC(=O)c1cnn(-c2nc(-c3cccc(F)c3)cs2)c1C(F)(F)F | inactive | –
c1cncc(CNCc2cccnc2)c1 | – | -27.6% [at 11.4 µM]
CCOC(=O)c1sc(NC(=O)CSc2nc(C)cc(C)n2)c(C#N)c1C | 10 µM (active) | –

SMILES | AC50 | activity, negative = inhibition
N#Cc1cccc(-c2nc3cnc(N4CCOCC4)nc3n(C[C@H]3CCCO3)c2=O)c1 | inactive | –
CNc1cc(CSC)nc(SCc2ccc(Cl)c(Cl)c2)n1 | 5.01 µM (active) | –
O=C(O)Cn1c(-c2ccccc2)nc2ccccc21 | inactive | –
CC(C)NC[C@@H](O)COc1ccc(CCOCC2CC2)cc1 | inactive | –
COc1cc(CN2CCN(C(=O)CC(C)C)CC2)cc(OC)c1OC | inactive | –
CCCCCCC(C)n1cc(C(C)=O)c(=O)[nH]c1=O (centres undefined) | – | 12.8% [at 2.29 µM]
CN(Cc1ccccc1)S(=O)(=O)c1ccc(OCC(=O)N2CCOCC2)cc1 | inactive | –
O=[N+]([O-])c1ccc([C@@H](Nc2ccccc2)c2ccc3cccnc3c2O)cc1 | – | -23.7% [at 11.4 µM]
CCOc1nc(N2CCCCC2)nc(-n2cc(-c3ccccc3)nn2)n1 | 15.8 µM (active) | –
CS(=O)(=O)N1CCN(c2ccc(C(=O)NC3C4CC5CC(C4)CC3C5)cc2[N+](=O)[O-])CC1 (centres undefined) | inactive | –
O=C1CC(c2ccc3c(c2)OCO3)CN1 (centres undefined) | – | -2.08% [at 2.29 µM]
C(=C\c1nnc(-c2cccs2)o1)/c1ccccc1 | inactive | –
NC(N)=NN=Cc1c(Cl)cccc1Cl | inactive | –
CCOc1ccc(Cc2nc(C)c(CC(=O)N3CCOCC3)c(=O)[nH]2)cc1 | – | 1.75% [at 11.4 µM]
COC(=O)N1CCC2(CCN(Cc3cc(C(F)(F)F)cc(C(F)(F)F)c3)CC2)CC1 | inactive | –
O=S(=O)(O)c1nc2ccccc2n1Cc1ccccc1 | inactive | –
CCc1nnc(NC(=O)CCC(=O)NCc2ccccc2OC)s1 | inactive | –
CCOC(=O)Oc1c(OC)cc(C(=O)O[C@H]2C[C@H]3CN4CCc5c([nH]c6cc(OC)ccc56)[C@@H]4C[C@H]3[C@@H](C(=O)OC)[C@@H]2OC)cc1OC | – | -29.6% [at 25.6 µM]
C[C@@H]1O[C@H](O[C@@H]2[C@H](C)O[C@H](O[C@@H]3[C@H](C)O[C@H](O[C@H]4CC[C@]5(C)[C@@H](CC[C@@H]6[C@H]5C[C@@H](O)[C@]5(C)[C@@H](C7=CC(=O)OC7)CC[C@]65O)C4)C[C@@H]3O)C[C@@H]2O)C[C@H](O)[C@@H]1O | inactive | –
N=C(N)SCCc1cnc[nH]1 | 15.8 µM (active) | –
C/C(CC(=O)Nc1ccccn1)=N\NC(=O)C(=O)Nc1cccc(Cl)c1C | – | 16.1% [at 2.29 µM]
